Assay results from PubChem BioAssay.
For some assays here: Entries with a potency or affinity are not part of this list. The source made the active and inactive calls.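 How the source made its calls, unless noted: active means calcium signal ratio cut to more than 3 SD under the fully stimulated control mean yet still positive, in both repeats and the primary screen; inactive means the rest.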

Columns and labels:
[1] = system: TRPC4 beta (transient receptor potential cation channel C4), mouse; experiment: TRPC4 cation channel opening, retest – cell-based, Fluo4 calcium, HEK293 TRPC4beta/mu-opioid, duplicates, 10 µM, confirmation (AID 2426;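 active means fluorescence ratio normalized to control raised more than 50% in primary screen plus both repeat runs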); conditions: Fluo4 calcium fluorescence, at 10 µM; stronger effect = higher value
[2] = system: transient receptor potential cation channel C4 beta (TRPC4), mouse; experiment: TRPC4 cation channel opening, second retest – cell-based, second round, Fluo4, HEK293 TRPC4beta/mu-opioid, 1 µM, confirmation (AID 2461;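 active means primary screen active and over 50% activation in each of two duplicate runs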); conditions: Fluo4 calcium fluorescence, at 1 µM; stronger effect = higher value
[3] = system: TRPC4 (transient receptor potential cation channel C4 beta), mouse; experiment: potentiation of DAMGO EC20 TRPC4 response – cell-based, second round, Fluo-4, HEK293 TRPC4beta/mu-opioid, 1 µM, confirmation (AID 2554;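 active means primary screen hit whose fluorescence ratio, in both repeats, exceeds the weak agonist control mean by 3 SD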); conditions: DAMGO EC20, Fluo-4 calcium flux, at 1 µM; stronger effect = higher value
[4] = system: TRPC4 beta (transient receptor potential cation channel C4), mouse; experiment: potentiation of DAMGO EC20 TRPC4 response – cell-based, Fluo-4, HEK293 TRPC4beta/mu-opioid, confirmation (AID 2555;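 active means primary screen hit whose calcium fluorescence ratio, in both repeats, exceeds the weak agonist control mean by 3 SD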); conditions: DAMGO EC20, Fluo-4 calcium flux, at 10 µM; stronger effect = higher value
[5] = molecular target: Short transient receptor potential channel 4 (Mus musculus) (UniProt Q9QUQ5); experiment: blockers of DAMGO-evoked TRPC4 calcium flux – cell-based, Fluo4, HEK293 TRPC4beta/mu-opioid, confirmation (AID 2636;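 active means calcium signal cut by more than 3 SD below the full-agonist control yet still positive, in both repeats and the earlier primary screen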); conditions: at 10 µM; stronger effect = higher value
[6] = molecular target: Short transient receptor potential channel 4 (Mus musculus) (UniProt Q9QUQ5); experiment: blockers of DAMGO-evoked TRPC4 calcium flux – cell-based, second round, Fluo4, HEK293 TRPC4beta/mu-opioid, 1 µM, confirmation (AID 2637); conditions: at 1 µM; stronger effect = higher value
[7] = molecular target: Short transient receptor potential channel 4 (Mus musculus) (UniProt Q9QUQ5); experiment: calcium entry via TRPC4 opening agents – cell-based, HEK293 TRPC4/mu-opioid, Fluo-4 calcium, dose response (AID 434937;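 active means primary screen activator hit with a dose response curve and TRPC4 channel activation at any tested dose; inactive means no activation, no dose response, or not a primary hit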)
[8] = molecular target: Short transient receptor potential channel 4 (Mus musculus) (UniProt Q9QUQ5); experiment: potentiation of DAMGO-evoked TRPC4 calcium signal – cell-based, HEK293 TRPC4/mu-opioid, Fluo-4 calcium, EC20 DAMGO, dose response (AID 434941;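 active means earlier screen potentiator hit that boosts the TRPC4 ion channel at some dose, with a dose response; inactive means no potentiation, no dose response, or not a prior hit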;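 further: calcium entry triggered by an EC20 dose of DAMGO at the co-expressed mu-opioid receptor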)
[9] = molecular target: Short transient receptor potential channel 4 (Mus musculus) (UniProt Q9QUQ5); experiment: block of DAMGO-driven TRPC4 calcium entry – cell-based, HEK293 TRPC4/mu-opioid, Fluo-4 calcium, dose response (AID 434942;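 active means primary screen inhibitor hit that blocks the TRPC4 channel at some tested dose, yielding a dose curve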)
[10] = molecular target: Short transient receptor potential channel 6 (Mus musculus) (UniProt Q61143); experiment: TRPC6 blockade by TRPC4 inhibitor hits – cell-based, HEK293, membrane potential dye, duplicate, selectivity assay for TRPC4 inhibitor project, confirmation (AID 434948;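 active means active in primary screen and both duplicates, each dropping signal beyond three positive-control SD with fluorescence still positive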); conditions: HEK293 TRPC6, membrane potential dye fluorescence, at 10 µM, stimulated with maximal-effect acetylcholine; stronger effect = higher value
[11] = molecular target: Short transient receptor potential channel 6 (Mus musculus) (UniProt Q61143); experiment: TRPC6 opening by TRPC4 activator hits – cell-based, HEK293, membrane potential dye, duplicate, selectivity assay for TRPC4 activator project, confirmation (AID 434950;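 active means membrane potential signal rise above negative control mean plus 3 SD in both duplicates, also active in the earlier TRPC4 screen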); conditions: HEK293 TRPC6, membrane potential fluorescence, at 10 µM; activation: stronger effect = higher value; outcome: activation
[12] = molecular target: Short transient receptor potential channel 6 (Mus musculus) (UniProt Q61143); experiment: positive modulators of mouse TRPC6 channel – HEK293 cells, membrane potential dye, duplicate, selectivity assay for TRPC4 potentiator project, confirmation (AID 434952;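 active means compound raising the membrane signal above positive-control mean plus 3 SD in both repeats, and a primary screen hit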); conditions: HEK293 TRPC6, membrane potential dye fluorescence, at 10 µM, maximal acetylcholine added after compound; stronger effect = higher value
[13] = molecular target: Short transient receptor potential channel 4 (Mus musculus) (UniProt Q9QUQ5); experiment: calcium flux activators in TRPC4/5HT1a cells, counter-screen for TRPC4 activator project, cell-based, second counter screen, HEK293 TRPC4/5HT1a, Fluo-4 (AID 434977;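 active means calcium signal rise above buffer-control mean plus 5 SD in both duplicates, and also a hit in the primary screen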); conditions: Fluo-4 calcium flux, at 10 µM; stronger effect = higher value
[14] = serotonin-gated TRPC4 signal block – cell-based, second counter screen, HEK293 TRPC4/5HT1a, Fluo-4, counter-screen for TRPC4 inhibitor project, confirmation (AID 434978;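 active means primary screen active whose calcium signal fell more than 3 SD beyond the full-serotonin control mean in both duplicate plates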;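 on outcome: serotonin given first at submaximal then at maximal dose after compound preincubation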); conditions: Fluo-4 calcium flux, at 10 µM, serotonin added to trigger calcium flux; stronger effect = higher value
[15] = system: TRPC4 (mouse), co-expressed with 5HT1a in HEK293; experiment: enhancement of serotonin-evoked TRPC4 response – cell-based, second counter screen, HEK293 TRPC4/5HT1a, Fluo-4, counter-screen for TRPC4 potentiator project, confirmation (AID 434979;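 active means signal rise over 3 SD above mean of control wells given weak agonist, in both repeats and first screen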); conditions: Fluo-4 calcium flux, at 10 µM, serotonin added at its EC20 dose; stronger effect = higher value
[16] = nonspecific calcium rise without TRPC4 – cell-based, HEK293 mu-opioid receptor line, counter-screen for TRPC4 activator project, confirmation (AID 449723;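 active means hit in primary screen, with calcium signal over 5 SD above buffer well mean in both duplicates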;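 further: counter screen cells carry the mu-opioid receptor alone and lack TRPC4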); conditions: HEK293 mu-opioid cells, Fluo-4 calcium fluorescence, at 10 µM; stronger effect = higher value
[17] = nonspecific potentiation of DAMGO calcium response – cell-based, HEK293 mu-opioid receptor line, counter-screen for TRPC4 allosteric potentiator project, confirmation (AID 449724;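 active means calcium signal rise more than 3 SD above the low-dose agonist control mean, in both duplicate plates and the primary screen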); conditions: HEK293 mu-opioid receptor cells, Fluo-4 calcium flux, at 10 µM, compound added before EC20 DAMGO stimulus; stronger effect = higher value

Short transient receptor potential channel 6 (Mus musculus), sequence (Q61143 whole entry, looked up): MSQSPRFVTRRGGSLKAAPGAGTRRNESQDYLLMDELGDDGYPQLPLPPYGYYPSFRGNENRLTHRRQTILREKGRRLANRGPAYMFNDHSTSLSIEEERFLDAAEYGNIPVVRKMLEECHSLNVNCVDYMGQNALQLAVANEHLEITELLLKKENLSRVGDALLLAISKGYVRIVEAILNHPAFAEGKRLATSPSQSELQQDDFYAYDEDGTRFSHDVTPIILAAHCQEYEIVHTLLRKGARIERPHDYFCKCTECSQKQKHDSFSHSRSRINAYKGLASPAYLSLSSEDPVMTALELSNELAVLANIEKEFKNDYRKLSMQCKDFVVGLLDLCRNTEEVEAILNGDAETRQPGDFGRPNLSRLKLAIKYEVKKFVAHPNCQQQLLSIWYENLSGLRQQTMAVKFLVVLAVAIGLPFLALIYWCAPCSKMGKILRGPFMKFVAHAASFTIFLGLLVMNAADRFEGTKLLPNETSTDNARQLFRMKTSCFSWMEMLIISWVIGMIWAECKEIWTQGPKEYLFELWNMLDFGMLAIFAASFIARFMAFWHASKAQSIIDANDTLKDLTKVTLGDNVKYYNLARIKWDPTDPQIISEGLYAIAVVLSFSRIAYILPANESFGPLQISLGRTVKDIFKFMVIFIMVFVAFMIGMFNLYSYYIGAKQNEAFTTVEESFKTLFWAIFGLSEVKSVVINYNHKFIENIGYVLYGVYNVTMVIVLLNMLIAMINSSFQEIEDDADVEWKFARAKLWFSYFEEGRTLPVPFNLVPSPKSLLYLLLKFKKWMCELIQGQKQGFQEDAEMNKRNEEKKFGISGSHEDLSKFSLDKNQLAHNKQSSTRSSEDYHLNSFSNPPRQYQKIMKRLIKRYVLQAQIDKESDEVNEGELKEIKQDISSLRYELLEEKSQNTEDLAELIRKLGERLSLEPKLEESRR
Short transient receptor potential channel 4 (Mus musculus), sequence (Q9QUQ5 whole entry, looked up): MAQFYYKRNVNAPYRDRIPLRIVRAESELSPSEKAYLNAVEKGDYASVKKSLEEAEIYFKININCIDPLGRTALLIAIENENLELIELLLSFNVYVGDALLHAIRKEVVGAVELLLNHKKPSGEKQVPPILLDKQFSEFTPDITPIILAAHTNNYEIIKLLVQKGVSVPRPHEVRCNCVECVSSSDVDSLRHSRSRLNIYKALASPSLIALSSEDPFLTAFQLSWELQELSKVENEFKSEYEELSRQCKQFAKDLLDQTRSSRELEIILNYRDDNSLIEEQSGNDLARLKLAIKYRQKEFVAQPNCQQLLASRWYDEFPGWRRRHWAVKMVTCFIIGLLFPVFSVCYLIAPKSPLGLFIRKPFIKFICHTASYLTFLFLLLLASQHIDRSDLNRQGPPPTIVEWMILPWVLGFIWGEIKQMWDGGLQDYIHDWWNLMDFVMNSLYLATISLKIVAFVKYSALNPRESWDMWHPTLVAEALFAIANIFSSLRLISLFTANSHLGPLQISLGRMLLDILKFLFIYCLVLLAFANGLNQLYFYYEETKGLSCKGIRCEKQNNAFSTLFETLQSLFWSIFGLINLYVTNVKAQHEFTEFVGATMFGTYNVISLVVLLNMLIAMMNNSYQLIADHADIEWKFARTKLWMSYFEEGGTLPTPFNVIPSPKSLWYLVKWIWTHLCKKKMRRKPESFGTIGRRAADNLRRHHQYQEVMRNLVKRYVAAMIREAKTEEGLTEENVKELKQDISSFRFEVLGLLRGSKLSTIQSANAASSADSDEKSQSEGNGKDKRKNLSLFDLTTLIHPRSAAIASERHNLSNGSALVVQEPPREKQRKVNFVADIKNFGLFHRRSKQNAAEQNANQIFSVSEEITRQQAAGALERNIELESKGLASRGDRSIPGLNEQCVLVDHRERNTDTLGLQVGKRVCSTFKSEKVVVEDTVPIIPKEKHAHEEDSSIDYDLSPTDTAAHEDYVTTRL

O=[N+]([O-])c1cc(Cc2ccccc2)cc(C=Nc2ccc(N3CCOCC3)cc2)c1O
inactive: outcome [1] | outcome [2] | outcome [3] | outcome [4] | outcome [5] | outcome [6] | outcome [7] | outcome [8] | outcome [9] | outcome [10] | outcome [11] | outcome [12] | outcome [13] | outcome [14] | outcome [15] | outcome [16] | outcome [17]

CCOC(=O)c1cc(=O)n(Cc2ccccc2C)c2ccccc12
active: potentiation [4] 74% | potentiation [15] 48.4%
inactive: outcome [1] | outcome [2] | outcome [3] | outcome [5] | outcome [6] | outcome [7] | outcome [8] | outcome [9] | outcome [10] | outcome [11] | outcome [12] | outcome [13] | outcome [14] | outcome [16] | outcome [17]

COc1cccc(Oc2cncnc2-c2ccc(OC)cc2O)c1
inactive: outcome [1] | outcome [2] | outcome [3] | outcome [4] | outcome [5] | outcome [6] | outcome [7] | outcome [8] | outcome [9] | outcome [10] | outcome [11] | outcome [12] | outcome [13] | outcome [14] | outcome [15] | outcome [16] | outcome [17]

O=C1NC(c2ccccc2)=C(c2nc3ccccc3s2)C(c2ccccc2)N1 (centres undefined)
active: potentiation [4] 14% | potentiation [15] 24.2%
inactive: outcome [1] | outcome [2] | outcome [3] | outcome [5] | outcome [6] | outcome [7] | outcome [8] | outcome [9] | outcome [10] | outcome [11] | outcome [12] | outcome [13] | outcome [14] | outcome [16] | outcome [17]

COc1ccc(CCN2C(=S)N(C)C(=O)C2CC(=O)Nc2ccc(F)cc2)cc1 (centres undefined)
inactive: outcome [1] | outcome [2] | outcome [3] | outcome [4] | outcome [5] | outcome [6] | outcome [7] | outcome [8] | outcome [9] | outcome [10] | outcome [11] | outcome [12] | outcome [13] | outcome [14] | outcome [15] | outcome [16] | outcome [17]

O=C(CN1CCCCC1)Nc1ccccc1Oc1ccccc1
active: inhibition [5] 92% | inhibition [10] 33.5% | inhibition [14] 31.5%
inactive: outcome [1] | outcome [2] | outcome [3] | outcome [4] | outcome [6] | outcome [7] | outcome [8] | outcome [9] | outcome [11] | outcome [12] | outcome [13] | outcome [15] | outcome [16] | outcome [17]

c1ccc(-c2cnc(SCCN3CCOCC3)n2CC2CCCO2)cc1 (centres undefined)
inactive: outcome [1] | outcome [2] | outcome [3] | outcome [4] | outcome [5] | outcome [6] | outcome [7] | outcome [8] | outcome [9] | outcome [10] | outcome [11] | outcome [12] | outcome [13] | outcome [14] | outcome [15] | outcome [16] | outcome [17]
